Screening results (PubChem BioAssay)
Shown are actives, neighbours in structure and some others; about 1.4% of the full set was active somewhere.
MEX-5 binding: C. elegans MEX-5 TCR-2 RNA binding activity; Q9XUB2; MEX-5/FITC-TCR2 RNA binding, fluorescence polarization; stronger effect = lower value; activity score (negative = inhibition of binding), % at 10 µM; hit rate 0.38% among 300,000; AID 1832;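 active means inhibition past about -25% in most replicates, and total fluorescence under double the plate's negative control median, limit read from the data; inconclusive means replicates evenly split on the limit, or fluorescence at least double controls; inactive means too little inhibition in most replicates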
MCL1-BIM inh: inhibitors of human MCL1 binding to BIM-BH3 peptide; inhibition, % at 10.9 µM; GST-MCL1 / FITC-Bim-BH3 fluorescence polarization; hit rate 0.68% among 320,000;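 active means inhibition above the mean inhibition of all tested compounds plus 3 SD, set per campaign, cut at about 40% in these data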;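 further: higher means more loss of mP so more displacement of Bim peptide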
EBV gp42 block: inhibitors of Epstein-Barr virus glycoprotein 42. Q1HVG2. Fluorescence polarization binding assay, mP read-out. inhibition, % (tested at 21.74 µM). hit rate 0.42% among 220,000; in the data active means inhibition above about 50%
eLon inh: inhibits E. coli Lon protease. P0A9M0. hit rate 0.42% among 360,000. inhibition, % at 7.94 µM. purified E. coli Lon protease, fluorescence polarization; in the data active means inhibition above about 13%, passing the limit was not always enough
GLD-1 RNA inh: GLD-1-TGE RNA interaction inhibition (C. elegans). inhibition, % at 5.96 µM. Q17339. purified GLD-1 + fluorescein TGE RNA, fluorescence polarization. AID 2280. hit rate 0.44% among 320,000;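 active means percent inhibition above a per-plate cutoff, the plate mean of test compounds plus 3 SD, cut at about 30% in these data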
Target sequence (Q17339 whole entry, looked up): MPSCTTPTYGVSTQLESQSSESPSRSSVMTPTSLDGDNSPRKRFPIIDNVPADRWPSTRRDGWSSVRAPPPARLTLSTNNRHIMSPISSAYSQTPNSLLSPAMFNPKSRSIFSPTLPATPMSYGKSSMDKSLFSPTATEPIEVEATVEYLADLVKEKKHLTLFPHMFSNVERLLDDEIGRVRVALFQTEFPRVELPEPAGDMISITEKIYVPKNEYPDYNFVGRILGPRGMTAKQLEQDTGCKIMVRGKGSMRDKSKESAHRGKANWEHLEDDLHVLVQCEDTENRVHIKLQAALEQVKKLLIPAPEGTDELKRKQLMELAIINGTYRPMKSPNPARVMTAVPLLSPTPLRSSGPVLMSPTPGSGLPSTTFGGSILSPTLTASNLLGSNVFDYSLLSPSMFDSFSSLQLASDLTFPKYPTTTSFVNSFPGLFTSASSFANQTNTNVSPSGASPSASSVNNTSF
Bcl-xL primary: inhibitors of human Bcl-xL | inhibition, % at 10.9 µM | GST-Bcl-xL / FITC-Bim BH3 peptide fluorescence polarization | hit rate 0.7% among 320,000 | Q07817;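 active means inhibition above the mean of all tested compounds plus 3 SD, cutoff set per campaign, cut at about 30% in these data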;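 further: inhibitors lower millipolarization by displacing the labeled peptide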
Target sequence (Q07817 whole entry, looked up): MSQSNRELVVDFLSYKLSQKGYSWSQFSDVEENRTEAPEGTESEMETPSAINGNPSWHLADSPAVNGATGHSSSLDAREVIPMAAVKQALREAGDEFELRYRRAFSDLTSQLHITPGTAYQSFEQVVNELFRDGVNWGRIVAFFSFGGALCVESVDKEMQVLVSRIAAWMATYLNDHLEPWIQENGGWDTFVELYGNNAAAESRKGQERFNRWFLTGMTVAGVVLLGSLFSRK
BCLXL inh confirm: Bcl-xL (human) inhibition, MCL1 counter-screen confirmation; GST-Bcl-xL / FITC-Bim BH3 peptide FP binding; inhibition, % at 10.9 µM; shares compounds with MCL1-BIM inh; hit rate 54% among 1,700;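 active means inhibition above a cutoff equal to the mean inhibition of all tested compounds plus 3 SD, cut at about 30% in these data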
MCL1 BIM confirm: confirmation of human MCL1 and BIM-BH3 interaction inhibitors; inhibition, % at 10.9 µM; shares compounds with MCL1-BIM inh; hit rate 61% among 1,700; GST-MCL1 / FITC-Bim-BH3 fluorescence polarization; AID 2168;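 active means inhibition above the average of all tested compounds plus 3 SD, cut at about 40% in these data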
Of the large screens only hits and unclear results are named; the others gave an inactive call (follow-up assays come after a bar, where shown).

Cc1ccc(-c2[nH]c(=O)n3ccncc23)s1	MCL1-BIM inh 56.5, Bcl-xL primary 58.5 | BCLXL inh confirm 66.0 | MCL1 BIM confirm 91.0
C#CCN1C(=O)S/C(=C\c2ccc(-c3ccc(C(=O)O)cc3C)o2)C1=O	MCL1-BIM inh 66.0 (no result: EBV gp42 block) | BCLXL inh confirm inactive | MCL1 BIM confirm inactive
Nc1cc(C(=O)O)c(N)c2c1C(=O)c1ccccc1C2=O	MEX-5 binding -101, MCL1-BIM inh 180, EBV gp42 block 119, eLon inh 51, GLD-1 RNA inh 112, Bcl-xL primary 155 | BCLXL inh confirm 161 | MCL1 BIM confirm 195
COc1ccc(S(=O)(=O)n2cccc2)cc1	none (no result: EBV gp42 block)
CCOC(=O)N1CCc2c(sc(NC(=O)CCS(=O)(=O)c3ccccc3)c2C(N)=O)C1	MCL1-BIM inh 48 (no result: EBV gp42 block) | BCLXL inh confirm inactive | MCL1 BIM confirm inactive
Nc1nc(=S)c2ncn(C3OC(CO)C(O)C3O)c2[nH]1 (centres undefined)	MCL1-BIM inh 82 | BCLXL inh confirm inactive | MCL1 BIM confirm 47
Cc1coc2cc3oc(=O)c(CCC(=O)N4C[C@H]5C[C@@H](C4)c4cccc(=O)n4C5)c(C)c3cc12	none (no result: EBV gp42 block)
Cc1ccc(NC(=O)/C(C#N)=C(\N)C(Cl)(Cl)Cl)nc1	MEX-5 binding inconclusive, MCL1-BIM inh 70, EBV gp42 block 137, GLD-1 RNA inh 43, Bcl-xL primary 72 | BCLXL inh confirm 171 | MCL1 BIM confirm 185
O=C(N/N=C/c1ccc(O)c(O)c1O)/C(=C/c1ccc([N+](=O)[O-])cc1)NC(=O)c1ccccc1	MCL1-BIM inh 41, eLon inh 27 | BCLXL inh confirm 33 | MCL1 BIM confirm 63
CCOC(=O)[C@]12CCC=C1N(Cc1ccco1)C(=O)[C@H](CC(=O)N1CCCCC1)C2	none (no result: MEX-5 binding, MCL1-BIM inh, EBV gp42 block, GLD-1 RNA inh, Bcl-xL primary)
CC1CCCN(CCCNC(=O)C2CCCN(c3ncnc4c3nc3n4CCCCC3)C2)C1 (centres undefined)	none (no result: EBV gp42 block)
COc1ccc2oc(C(=O)N3CCN(S(=O)(=O)c4cccc([N+](=O)[O-])c4)CC3)c(C)c2c1	MCL1-BIM inh 46 (no result: EBV gp42 block) | BCLXL inh confirm inactive | MCL1 BIM confirm inactive
CCC(C)Sc1cccc(-c2nc3ccc(C)cn3c2NC2CCCCC2)c1 (centres undefined)	none (no result: EBV gp42 block)
CC1=Nc2ccccc2/C1=C\c1nc(-c2ccc(F)cc2)oc1O	MEX-5 binding -36, MCL1-BIM inh active, EBV gp42 block 138, GLD-1 RNA inh 172, Bcl-xL primary active | BCLXL inh confirm 92 | MCL1 BIM confirm 141
O=C1NC2(CCCCCC2)C(=O)N1Cc1ccccc1Cl	none (no result: EBV gp42 block)
COc1cccc(Cn2c(=S)[nH]c3ccc(N4CCOCC4)cc3c2=O)c1	MCL1-BIM inh 41.1 | BCLXL inh confirm inactive | MCL1 BIM confirm inactive
O=C(Cn1cnc2sc(-c3ccccc3)cc2c1=O)NCc1ccco1	MCL1-BIM inh 62 (no result: MEX-5 binding) | BCLXL inh confirm inactive | MCL1 BIM confirm 62
Cc1c(NCc2nc3ccccc3[nH]2)c(=O)n(-c2ccccc2)n1C	MCL1-BIM inh 54.6 | BCLXL inh confirm 41.2 | MCL1 BIM confirm 55.0
COc1ccc(NS(=O)(=O)c2cccc(C(=O)Nc3cccc(C(=O)O)c3)c2)cc1	MCL1-BIM inh 68 (no result: EBV gp42 block) | BCLXL inh confirm inactive | MCL1 BIM confirm inactive
CN(C)CC1CCCCC1OC(=O)c1ccc(S(=O)(=O)N(C)c2ccccc2)cc1 (centres undefined)	none (no result: EBV gp42 block)
COc1c2c(c(CCC(=O)O)c3c1C=CC(C)(C)O3)OC(C)(C)C=C2	none (no result: MEX-5 binding, MCL1-BIM inh, EBV gp42 block, GLD-1 RNA inh, Bcl-xL primary)
O=C(c1cccc(-n2cccc2)c1)N1CCN(S(=O)(=O)c2ccccc2)CC1	MCL1-BIM inh 51 (no result: EBV gp42 block) | BCLXL inh confirm 32 | MCL1 BIM confirm 88
O=C1c2c(Cl)c(Cl)c(Cl)c(Cl)c2C(=O)N1c1nccs1	none (no result: MEX-5 binding, MCL1-BIM inh, EBV gp42 block, GLD-1 RNA inh, Bcl-xL primary)
N#C/C(=C\c1cccnc1)C(=O)Nc1ccc(C(=O)O)cc1	none
CCOC(=O)N1CCN(C(=O)c2ccc3c(SCC(=O)O)c4c(nc3c2)CCCC4)CC1	none
Cn1nnnc1SCC(=O)NC(=O)c1cccc([N+](=O)[O-])c1	none
Nc1ccc2c(c1)OC1(CCCC1)O2	none
O=C(NN1C(=O)/C(=C/C=C/c2ccco2)SC1=S)c1ccncc1	MCL1-BIM inh 80, Bcl-xL primary 46 | BCLXL inh confirm 30 | MCL1 BIM confirm 45
Cn1c(=O)[nH]c(=O)c2c1nc(N)n2Cc1ccccc1	none (no result: EBV gp42 block)
CC(=O)Nc1ccc(-c2ccnc3c2CC(C)(C(=O)NCC2CC2)O3)cc1 (centres undefined)	none (no result: MEX-5 binding, MCL1-BIM inh, EBV gp42 block, GLD-1 RNA inh, Bcl-xL primary)
C#Cc1ccc(CN2CCC(N3CCC(C(=O)NCc4ccccn4)CC3)CC2)cc1	none (no result: EBV gp42 block)
N#C/C(=C/c1ccco1)C(N)=S	MCL1-BIM inh 58.0, Bcl-xL primary 35.1 | BCLXL inh confirm inactive | MCL1 BIM confirm inactive
O=S(=O)(Nc1ncccn1)c1ccc(NC(=S)Nc2ccccc2Cl)cc1	none (no result: MEX-5 binding)
CCN(CC)c1ccc2cc(C(C)=O)c(=O)oc2c1	none
CC1(C)CC(=O)C=C(Nc2ccccc2N)C1	none (no result: EBV gp42 block)
Cc1ccc([C@@H]2CC(=O)[C@@H]3CN(S(=O)(=O)c4ccc(C)cc4)[C@H](c4ccc(Cl)cc4)C[C@@H]3N2S(=O)(=O)c2ccc(C)cc2)cc1	none (no result: MEX-5 binding, MCL1-BIM inh, EBV gp42 block, GLD-1 RNA inh, Bcl-xL primary)
CC(=O)C1=C(c2ccccc2)NC(=O)NC1c1ccc(O)c(O)c1 (centres undefined)	MEX-5 binding -29, MCL1-BIM inh 81 | BCLXL inh confirm inactive | MCL1 BIM confirm inactive
CCOC(=O)C1=C(C)OC(N)=C(C#N)C1c1cc(C)sc1C (centres undefined)	none
CCNc1ccccc1CP(=O)(c1ccccc1)c1ccccc1O (centres undefined)	MCL1-BIM inh active, GLD-1 RNA inh active, Bcl-xL primary active (no result: EBV gp42 block, eLon inh) | BCLXL inh confirm inactive | MCL1 BIM confirm inactive
CCOC(=O)C(C)N1C(=O)S/C(=C\c2ccc(-c3ccccc3C(=O)O)o2)C1=O (centres undefined)	MCL1-BIM inh 58.2, Bcl-xL primary 30.5 (no result: EBV gp42 block) | BCLXL inh confirm 42.5 | MCL1 BIM confirm 61.8
COc1ccc(CC(=O)Nc2nc(OCC(F)(F)F)cnc2-c2ccc(Cl)cc2Cl)cc1	none (no result: MEX-5 binding, MCL1-BIM inh, EBV gp42 block, GLD-1 RNA inh, Bcl-xL primary)
CC1CC(C)CN(S(=O)(=O)c2ccc3c(c2)CC(C)N3C(=O)C2CC2)C1 (centres undefined)	none (no result: EBV gp42 block)
CCCN1C(=O)/C(=C/c2ccc(C)o2)NC1=S	none (no result: eLon inh)
CCOC(=O)c1cc(-c2ccc(/C=C3/C(=O)NC(=O)C(C#N)=C3C)o2)ccc1Cl	MCL1-BIM inh 121, EBV gp42 block 106, GLD-1 RNA inh 42, Bcl-xL primary 85 | BCLXL inh confirm 105 | MCL1 BIM confirm 150
